# In the OligoGym collection:
# Target: RASGRP2
# Experiment: pooled miR-30 sensor sort-seq; sequence = guide strand
# Details: shRNA
# Further: reference of the scale not given here.
row,Sequence,sensor-assay potency score (higher = more potent)
1,TTGTTGGTAGATGTGGAGCAGC,-1.12
2,TTTGCTGAGGATCATGAGCTGC,-0.888
3,TTAGGCTGCTGTGCCGTCGGTT,-0.65
4,TACTGATCCAGAGACACCGTGA,0.0565

# Target: RASIP1
# Experiment: as above
# Details: shRNA
row,Sequence,sensor-assay potency score (higher = more potent)
1,TTGAATAGAGAGTCTTGGTGAG,0.37
2,TTGGAGAAGAAGAACAAGTAGC,-0.187
3,TTAGGCTGCTCCATGAAGCCTT,-0.552
4,TTTTCTGAGCGCTCCTTGCCTC,-0.853
5,TGAATAGAGAGTCTTGGTGAGG,-1.22
6,TGGAGCAGCAGGAAGTAGGGGC,0.0878
7,TTGACCTCGTTCCATCAGCGAG,-1.71
8,TCAACTGATCGAAGTCCCCGGG,0.0667
9,AAGAAGACTTGACAGAGGCTGC,0.0487
10,TTCCAAGTCATTGCAGAGCTGT,-0.369
11,TAGGTCTCAATCCTGGAGGCAT,-0.489
12,TTGGTCAGCCTCCTTCTCCATT,-1.48

# Target: RASL10B
# Experiment: as above
# Details: shRNA
row,Sequence,sensor-assay potency score (higher = more potent)
1,TACAAAACTGACAGTGATCAGC,-0.715
2,TTCTAAATCGGTACAAAACTGA,-0.599
3,TCGTTGTACAAGAACTGGCGCA,-0.634
4,TTGACGTACTCAAAGCTGTCAA,0.000852
5,TAGGTTGTTGTGTCTCTGGGGG,0.276
6,TCGTAGACCAGGATGTAGGCGT,0.139
7,TAGACCAGGATGTAGGCGTGGA,-0.176
8,TTAATCAGGATAGTCTGAGATC,-1.01
9,AACTCGTTGTACAAGAACTGGC,0.0656
10,TAGCCGCACTTCCAGGTCTTGC,-1.97
11,ATGTAGGCGTGGACACTCCGGA,-0.908
12,TCCACGTAGCCGCACTTCCAGG,-2

# Target: RASSF2
# Experiment: as above
# Details: shRNA
row,Sequence,sensor-assay potency score (higher = more potent)
1,TAACTAAAATCAAAAGTCCTTG,-0.812
2,TTCTGTTTCTCACCACTCGTAT,-0.432
3,TATTTATCTTGTCCACATGGGA,-0.838
4,TATCTTGTCCACATGGGACTAG,0.13
5,TACATGTGAAAGTATCAGGTAG,-0.041
6,TATGGTTGTAGAAATGGCCGTT,1.03
7,TTTGTGTCTAAATGTTTCCATG,-1.27
8,TTCCCGATCTTCTTCCTCCTGG,0.559
9,TTCTCCATTAGGAACACTTTGG,-1.02
10,TTCGTTGTCATCCTGCATCTGC,0.418
11,TCTGCTGACTTCTACATCCAGC,-0.516
12,TTTAAGTACCGGCATCTCGAAC,-0.976
